Assay results: PubChem BioAssay (NCATS)
Inconclusive results are not listed. A call without a number means that no potency is given here. Unmarked numbers belong to inactive results. Active and inactive are the calls of the source. The call rests on the fitted dose curve; in most records, active means well fitted inhibition curve with a large enough effect; inconclusive means small, poorly fitted or top-dose-only effect; inactive means no such curve, though single readings can be large or run the other way. Where a SMILES comes first, the peptide text is derived from it. The star is where a group is joined. Cbz = O=C(OCc1ccccc1)*; CH2Cl = ClC*

How the values were obtained:
[1] = tested on: Zika virus NS2B-NS3 protease (unlinked complex); assay: Primary screen GU Rhodamine qHTS for Zika virus inhibitors: Unlinked NS2B-NS3 protease assay (AID 1347159); further: nearly all actives have a fitted effect of over 60% in size
Summary of the method: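 Unlinked NS2B/NS3, 25 nM; Rhod110 peptide, 1.5 microM; compounds, up to 114 microM. Reaction run 15 min at RT in 10 mM Tris-HCl pH 8.0, 0.01% Tween 20; kinetic fluorescence change fitted with a 4-parameter Hill model.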

[2] = tested on: Zika virus NS2B-NS3 protease (linked construct); assay: Primary screen NINDS Rhodamine qHTS for Zika virus inhibitors (AID 1347160); further: nearly all actives have a fitted effect of over 55% in size
Summary of the method: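 Single-chain NS2B-NS3 protease, 25 nM, pH 8.0; compounds preincubated 15 min. Activity: Rhodamine110 release from 1.5 microM substrate over 15 min, room temperature, data fitted to 4-parameter Hill.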
Potency means the concentration at half of the fitted maximal effect.

Row | Structure (SMILES) | Potency [1] | Potency [2] | activity change, negative = inhibition [1] | activity change, negative = inhibition [2]
1 | Cn1ncc(Cl)c1-c1cc(C(=O)N[C@H](CN)Cc2ccc(F)c(F)c2)sc1Cl | inactive | inactive | – | –
2 | CC(=O)OC1CC(O)(C(C)C)C2C(OC(=O)c3ccc(O)cc3)C=C(C)C(=O)CC12C (stereo unspecified) | inactive | inactive | – | –
3 | O=C(Nc1cccnc1)c1cc(-c2ccnc(F)c2)ccc1OCc1ccccc1 | inactive | inactive | – | –
4 | CN1CCC(c2cn(C)c3ccc(OS(=O)(=O)c4c(F)cccc4F)cc23)CC1 | inactive | inactive | – | –
5 | C=C(C(=O)O[C@H]1C/C(C)=C/CC/C(CO)=C/[C@H]2OC(=O)C(=C)[C@H]12)C(O)CO (stereo partly specified) | inactive | inactive | – | –
6 | O=C(NCCCc1ccccc1)C1CCC(CNS(=O)(=O)c2cccc3nsnc23)CC1 (stereo unspecified) | inactive | inactive | – | –
7 | Cn1ncc2cc(-c3cnc(N)c(Cl)c3N3CCC4(CCNC4=O)CC3)ccc21 | inactive | inactive | – | –
8 | COc1ccc(Oc2c(Cl)cnn(-c3cc(C)cc(C)c3)c2=O)cc1 | inactive | inactive | – | –
9 | Cc1ccc(-c2cn3c4c(sc3n2)CCCC4)cc1 | inactive | inactive | – | –
10 | Cc1cc(C(=O)Nc2cc(Nc3ccc4c(/C=C/c5ccccn5)n[nH]c4c3)ccc2F)n(C)n1 | inactive | inactive | – | –
11 | O=C(/C=C/c1ccccc1O)O[C@@H]1O[C@H](CO)[C@@H](O)[C@H](O)[C@H]1O | inactive | inactive | – | –
12 | CC#CC(=O)Nc1ccc2ncnc(Nc3cccc(Br)c3)c2c1 | inactive | inactive | – | –
13 | c1cc(NC2CCNCC2)nc(-c2cnc3ccccn23)c1 | inactive | inactive | – | –
14 | CC(C)(O)c1ccn2c(-c3ccc(F)c(-c4ccc(F)cc4C#N)c3)cnc2c1F | inactive | inactive | – | –
15 | Cc1c(C(=O)NCc2cccnc2)nn(-c2ccc(Cl)cc2Cl)c1-c1ccc(Cl)cc1 | inactive | inactive | – | –
16 | CNc1cccc(CCOc2ccc3c(c2)CN(CC(F)(F)F)C(=O)[C@H](CC(=O)O)C3)n1 | inactive | inactive | – | –
17 | COc1ccc(NC(=O)c2ccc(-c3ccc(C(=N)N)cc3C)cc2)cc1N1CCN(C)CC1 | inactive | inactive | – | –
18 | COC1CCN(c2cccc(-c3cc(NC(C)=O)nc(-n4nc(C)cc4C)n3)n2)CC1 | inactive | inactive | – | –
19 | CC(C)=C1C[C@@]2(C)C(=CC1=O)CC[C@@H](OC(=O)/C(C)=C/CO)[C@@H]2C | inactive | inactive | – | –
20 | O=c1cc(NCCCN[C@@H]2CCOc3c(Br)cc(Br)cc32)[nH]c2ccsc12 | inactive | inactive | – | –
21 | C=C(C)[C@@H]1CC=C(COC(=O)NC(=O)c2ncn3c(=O)n(C)nnc23)CC1 | inactive | inactive | – | –
22 | Cc1ccc(O)cc1Nc1ccnc(Nc2cccc(C(N)=O)c2)n1 | inactive | inactive | – | –
23 | C=C1C(=O)O[C@H]2C[C@@H](C)[C@@H]3CCC(=O)[C@@]3(C)C[C@H]12 | inactive | inactive | – | –
24 | C=C1C(=O)O[C@@H]2/C=C(\CO)CC/C=C(/C=O)C[C@@H](O)[C@@H]12 | inactive | inactive | – | –
25 | N#Cc1ccc(COC[C@H]2O[C@@H](n3c(NCc4ccc(Cl)c(Cl)c4)nc4c(N)ncnc43)[C@H](O)[C@@H]2O)cc1 | inactive | inactive | – | –

Row | Structure (SMILES) | Potency [1] | Potency [2] | activity change, negative = inhibition [1] | activity change, negative = inhibition [2]
26 | COc1ccccc1N1CCN(c2ncnc3n[nH]c(Br)c23)CC1 | inactive | inactive | – | –
27 | COc1ccc(C(=O)Nc2c(Cl)cncc2Cl)cc1OC1CCCC1 | inactive | inactive | – | –
28 | N#Cc1cc(C2=Nc3ccc(Br)cc3NC(=O)C2)ccn1 | inactive | inactive | – | –
29 | Cc1cc2occ(CN(C)CCN(C)Cc3cn(-c4cccc(C(F)(F)F)c4)c4ccccc34)c(=O)c2cc1C | inactive | inactive | – | –
30 | OC[C@H]1O[C@@H](OC/C=C/c2ccc(O)cc2)[C@H](O)[C@@H](O)[C@@H]1O | inactive | inactive | – | –
31 | Cc1c(C2=CCN(C(=O)N(C)C(C)C)CC2)nnn1-c1cccnc1F | inactive | inactive | – | –
32 | CC(=O)O[C@H]1[C@@]2(O)C[C@H](C)[C@H](OC(=O)c3ccccc3)[C@@H]2[C@@H](OC(=O)CO)[C@]2(OC(C)=O)C[C@H]3C(=O)C(C)(C)C[C@@H]3[C@@]1(C)[C@H]2OC(C)=O | inactive | inactive | – | –
33 | Cn1ncc(Cl)c1-c1cc(C(=O)N[C@H](CN)Cc2ccc(F)c(F)c2)oc1Cl | inactive | inactive | – | –
34 | CN1CCN(C(=O)CN[C@@H]2C[C@H]2c2ccc(OCc3ccccc3)cc2)CC1 | inactive | inactive | – | –
35 | CCOc1ccc(Cc2nc(-c3c(C)nc4ccccn34)cs2)cc1 | inactive | inactive | – | –
36 | CCN(CCNC(=O)Nc1ccccc1Br)c1cccc(C)c1 | inactive | inactive | – | –
37 | COC1CC/C=C(\C)C(=O)Nc2cc(O)cc(c2)CC(C)CC(OC)C(O)C(C)/C=C(\C)C1OC(N)=O (stereo unspecified) | inactive | inactive | – | –
38 | Cc1ccccc1CN1CCn2c1nc1c(c2=O)CN(Cc2ccccc2)CC1 | inactive | inactive | – | –
39 | COC1=CC(=O)O/C1=C(/OC)[C@@H]1O[C@H]1c1ccccc1 | inactive | inactive | – | –
40 | Cc1cc2c(F)c(Oc3ncnn4cc(OCC(C)OC(=O)C(C)N)c(C)c34)ccc2[nH]1 (stereo unspecified) | inactive | inactive | – | –
41 | Nc1nc2c(ncn2C2OC3COP(=O)(O)OC3C2O)c(=O)[nH]1 (stereo unspecified) | inactive | inactive | – | –
42 | CC1(NC(=O)c2ccc(C#Cc3cccc(F)c3)cn2)COC1 | inactive | inactive | – | –
43 | COCC(c1ccc(C(F)(F)F)cc1)N1CCN(C2(C)CCN(C(=O)c3c(C)ncnc3C)CC2)CC1C (stereo unspecified) | inactive | inactive | – | –
44 | Cc1ccc(C)c(NS(=O)(=O)c2cc(C(=O)Nc3ccccc3-c3ccccc3)ccc2C)c1 | inactive | inactive | – | –
45 | CC1OC2OC(=O)C3(C)CC4C5(CO5)C5=CC(=O)OC(C)(C)C5=CC(=O)C4(C)C(C1=O)C23 (stereo unspecified) | 15.8 µM (active) | 12.6 µM (active) | – | –
46 | CC(C)(N)c1ncc(-c2ccc(OC(F)(F)F)cc2)[nH]1 | inactive | inactive | – | –
47 | CCCc1ccc(OCC(=O)N(Cc2nc(-c3cccnc3)no2)C(C)C)cc1 | inactive | inactive | – | –
48 | O=C(NCCCNC(=O)c1ccc[nH]c1=O)c1cc(-c2ccccc2)on1 | inactive | inactive | – | –
49 | O=C(NCCN1CCC(n2c(=O)[nH]c3ccccc32)CC1)c1ccc2ccccc2c1 | inactive | inactive | – | –
50 | COc1ccc(S(=O)(=O)Nc2c(C)cc(C)cc2C)cc1 | inactive | inactive | – | –

Row | Structure (SMILES) | Potency [1] | Potency [2] | activity change, negative = inhibition [1] | activity change, negative = inhibition [2]
51 | C[C@@H]1O[C@@H](O[C@H]2[C@H](OC(=O)[C@]34CCC(C)(C)C[C@H]3C3=CCC5[C@@]6(C)C[C@H](O)[C@H](O[C@@H]7O[C@H](CO)[C@@H](O)[C@H](O)[C@H]7O)[C@](CO)(C(=O)O)C6CC[C@@]5(C)[C@]3(C)C[C@H]4O)OC[C@H](O)[C@@H]2O)[C@H](O)[C@H](O)[C@H]1O[C@@H]1OC[C@@H](O)[C@H](O[C@@H]2OC[C@](O)(CO)[C@H]2O)[C@H]1O (stereo partly specified) | – | – | 10.7% [at 19.1 µM] | 31.9% [at 10.7 µM]
52 | CCCc1cc(C)[nH]c(=O)c1CNC(=O)c1cc(-c2ccc(N3CCN(C(C)C)CC3)nc2)cc2c1cnn2C(C)C | inactive | inactive | – | –
53 | C=C(C)C(=O)O[C@H]1[C@H]2C(=C)C(=O)O[C@@H]2/C=C(\CO)CC/C=C(/C=O)[C@@H]1O | inactive | inactive | – | –
54 | CC(C)C[C@H](NC(=O)CNC(=O)OCc1ccccc1)C(=O)N[C@@H](Cc1ccccc1)C(=O)CCl (Cbz-Gly-Leu-Phe-CH2Cl) | inactive | inactive | – | –
55 | CN(C)C(CCOc1cccc2ccccc12)c1ccccc1 (stereo unspecified) | inactive | inactive | – | –
56 | COc1ccc(CNCc2cccc3ccccc23)cc1 | inactive | inactive | – | –
57 | Oc1cccc(C2NC(=S)Nc3cccc(F)c32)c1 (stereo unspecified) | inactive | inactive | – | –
58 | COc1cc(/C=N\NC(=O)c2ccc3c(c2)OCO3)ccc1OCc1ccccc1 | inactive | inactive | – | –
59 | CN(C)CCN(Cc1ccc(-c2ccc(CNCCc3ccccc3)cc2)cc1)C(=O)CCC1CCCC1 | inactive | inactive | – | –
60 | Fc1ccc(-c2nc(-c3ccccc3F)[nH]c2-c2ccncc2)cc1 | inactive | inactive | – | –
61 | CC(C)CCNC(=O)[C@H](CC(C)C)NC(=O)[C@H]1O[C@@H]1C(=O)O | inactive | inactive | – | –
62 | C=C1C(=O)O[C@@H]2C[C@@]3(C)C[C@@H](O)C[C@H](C)C3=C[C@H]12 | inactive | inactive | – | –
63 | O=C(Nc1cnc(Cl)nc1)c1ccc(F)c(F)c1 | inactive | inactive | – | –
64 | O=c1[nH]c2ccc(C#CCN3CCC(Cc4ccccc4)CC3)cc2[nH]1 | inactive | inactive | – | –
65 | C=CCc1ccc(OC(C)Cc2ccc(OC)c(OC)c2)c(OC)c1 (stereo unspecified) | inactive | inactive | – | –
66 | COC(=O)C1=CO[C@@H](O[C@@H]2O[C@H](CO)[C@@H](O)[C@H](O)[C@H]2O)[C@H]2[C@@H]1C=C[C@]21C=C([C@H](C)OC(=O)/C=C/c2ccc(O)cc2)C(=O)O1 | inactive | inactive | – | –
67 | COc1ccccc1N1CCN(CC[C@@](C)(C(=O)C2CCCCC2)c2ccccc2)CC1 | inactive | inactive | – | –
68 | C=CC(=O)N1CCCN(c2cc(NCCC(=O)O)nc(-c3ccccn3)n2)CC1 | inactive | inactive | – | –
69 | CCNC(=O)c1noc(-c2cc(Cl)c(O)cc2O)c1-c1ccc(OC)cc1 | inactive | inactive | – | –
70 | CC[C@@H](C)[C@@H]1OC2(C=C[C@H]1C)C[C@@H]1C[C@H](C/C=C(\C)[C@H](O[C@H]3C[C@H](OC)[C@H](O[C@H]4C[C@H](OC)[C@H](NC(C)=O)[C@H](C)O4)[C@H](C)O3)[C@H](C)/C=C/C=C3\CO[C@H]4[C@H](O)C(C)=C[C@@H](C(=O)O1)[C@@]34O)O2 (stereo partly specified) | inactive | inactive | – | –
71 | C=C1C(=O)O[C@@H]2/C=C(/C)[C@@H](OC(C)=O)C/C=C(\C)C[C@@H](OC(=O)/C(=C/CO)CO)[C@@H]12 | inactive | inactive | – | –
72 | CCN(c1cc(-c2ccc(CN3CCOCC3)cc2)cc(C(=O)NCc2c(C)cc(C)[nH]c2=O)c1C)C1CCOCC1 | inactive | inactive | – | –
73 | C=C1CC[C@@H](O)[C@]2(C)CC[C@H]3C(=C)C(=O)O[C@@H]3[C@@H]12 | inactive | inactive | – | –
